A selection: hits, their analogues and other compounds. The true share with any hit is near 28%.
D1 mod = D1 CRE-luciferase signal change, two-sided – cell-based, HEK293 D1, dopamine EC30, D1 allosteric modulator project, primary screen | D(1A) dopamine receptor (Homo sapiens), P21728 | B-score at 10 µM | dopamine EC30 potentiation; actives deviate in either direction | 5.9% of 58,000 active;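 active means luminescence count or its row- and column-corrected plate score outside the 99.7% band of the plate's sample wells, on either side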
CYP2C19 inhib = blockers of cytochrome P450 2C19 activity – biochemical, luminescence, ADME assay, primary screen | AID 778, 2007 | 21% of 96,000 active | P33261 | CYP2C19 Supersomes, luciferin-H EGE luminescence, 30 min | inhibition, % at 5 µM;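 active means CYP2C19 inhibition above a set limit at 5 µM in the primary screen, cut at about 50% in these data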;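 further: plate controls were negative control wells for no effect and 2.5 mM tranylcypromine positive control for full effect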
CYP2C19 activ = human CYP2C19 activators, primary screen, biochemical, luminescence; 96,000 tested, under 10 active; Cytochrome P450 2C19 (Homo sapiens), P33261; activation factor at 5 µM; recombinant CYP2C19, luciferin-H EGE luminescence; stronger effect = higher value; 0 = fully inhibited enzyme, 1 = untreated enzyme;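 active means activation factor of at least 2 at 5 µM in the primary screen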;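 further: 0 = wells with 2.5 mM tranylcypromine and 1 = vehicle-only wells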
CYP2C9 inh = blockers of cytochrome P450 2C9 activity – biochemical, luminescence, ADME assay, primary screen. P11712. CYP2C9 Supersomes, luciferin-H conversion. inhibition, % at 5 µM. 20% of 96,000 active;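 active means blocking of liver enzyme CYP2C9 beyond about 50% at 5 µM, limit read from the data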
Target sequence (P11712 whole entry, looked up): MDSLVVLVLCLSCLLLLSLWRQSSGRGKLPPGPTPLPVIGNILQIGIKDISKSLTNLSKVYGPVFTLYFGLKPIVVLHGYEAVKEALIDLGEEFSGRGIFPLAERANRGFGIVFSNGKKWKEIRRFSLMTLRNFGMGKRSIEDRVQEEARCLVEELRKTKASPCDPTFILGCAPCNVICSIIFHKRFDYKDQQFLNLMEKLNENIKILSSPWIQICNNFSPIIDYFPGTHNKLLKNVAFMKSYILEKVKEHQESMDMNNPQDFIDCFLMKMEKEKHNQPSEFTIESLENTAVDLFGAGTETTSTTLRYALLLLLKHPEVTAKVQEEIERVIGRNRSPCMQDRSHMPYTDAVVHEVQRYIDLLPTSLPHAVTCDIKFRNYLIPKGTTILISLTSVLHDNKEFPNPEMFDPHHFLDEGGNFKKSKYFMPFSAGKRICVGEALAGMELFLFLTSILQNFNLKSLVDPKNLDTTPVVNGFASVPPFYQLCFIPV
CYP2C9 act = human CYP2C9 activators, primary screen, biochemical, luminescence; recombinant CYP2C9, luciferin-H conversion; stronger effect = higher value; factor 1 = untreated enzyme, 0 = blocked; 1.4% of 96,000 active; activation factor at 5 µM; AID 1024, 2008;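 active means activation factor of 2 or more for CYP2C9 at a 5 µM dose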;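 further: 0 = sulfaphenazole-blocked wells and 1 = vehicle-only wells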
hDAT+cocaine = changed hDAT dopamine uptake under cocaine IC80, either direction, primary screen, cocaine antagonist project, cell-based, LLC-PK1 hDAT, [14C]-dopamine uptake, MLSMR; Sodium-dependent dopamine transporter (Homo sapiens), Q01959; LLC-PK1 hDAT cells, [14C]-dopamine uptake with cocaine IC80; actives deviate in either direction; B-score at 10 µM; 1.3% of 110,000 active; AID 449768, 2010;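 active means Z score or B-score, a plate-position-corrected score, falls beyond the plate's 99.7% confidence bounds, in either direction; inactive means both scores lie inside the 99.7% bounds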;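 further: scored against the spread of the other compound wells on the same plate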
Active calls of the source: *; . = no result given.

SMILES | D1 mod | CYP2C19 inhib | CYP2C19 activ | CYP2C9 inh | CYP2C9 act | hDAT+cocaine
CCOC(=O)CN1C(=O)c2ccccc2C1=O | . | -18 | 1.2 | -18 | 1.2 | 2.1
COc1cc(-n2c(=O)c3ccccc3n(Cc3ccccc3)c2=O)cc(OC)c1OC | . | 62* | 0.4 | -19 | 1.2 | -0.28
Cc1nn2c(=O)nc3sc4c(c3c2[nH]c1=O)CCCC4 | . | . | . | . | . | -1.6
COc1ccc(CN2CCN(S(=O)(=O)c3ccccc3)CC2)cc1Br | . | 99* | 0 | 96* | 0 | -0.97
O=C(O)Cn1c(SCc2ccccc2)nc2ccccc21 | . | 10 | 0.9 | 43 | 0.6 | 0.72
CCOC(=O)c1nc(N2CCN(C(=O)OCC)CC2)c2c3c(sc2n1)CCCC3 | . | 62* | 0.4 | 60* | 0.4 | 3.2*
CCCn1c(NC(=O)c2cccc(C)c2C)nc2ccccc21 | . | 75* | 0.3 | 17 | 0.8 | -0.025
Cc1cc(C)c(NC(=O)CSc2nnc(-c3ccncc3)n2Cc2ccco2)c(C)c1 | -0.53 | 27 | 0.7 | 38 | 0.6 | 0.056
COc1cc(NC(=O)c2cc(-n3cnnc3)ccc2Cl)cc(OC)c1 | -0.41 | 11 | 0.9 | 7 | 0.9 | 0.65
O=C(Nc1nc2ccccc2[nH]1)c1ccccc1 | . | 42 | 0.6 | 18 | 0.8 | 0.27
CC(=O)c1c(C)nc2ccccc2c1N | 0.01 | -14 | 1.1 | -13 | 1.1 | -0.22
O=C(O)c1cc2ccc3ccccc3c2oc1=O | . | . | . | . | . | -0.44
CC(C)(C)OC(=O)CNC(=O)c1nc[nH]c1C(=O)NCC(=O)OC(C)(C)C | . | . | . | . | . | 0.047
CC(=O)Oc1ccc2c(c1)cc(C)n2C | . | . | . | . | . | -2.2
COc1ccc(-n2nnnc2SCC(=O)c2cc3ccccc3o2)cc1 | 0.19 | 91* | 0.1 | 76* | 0.2 | 0.13
O=C(Nc1nnc(N2CCCCCC2)s1)c1cc(-c2ccc(Br)cc2)on1 | 0.11 | -19 | 1.2 | 15 | 0.8 | 0.59
O=C(NC1CCCCC1)c1cccc(S(=O)(=O)N2CCOCC2)c1 | -0.76 | -11 | 1.1 | -2 | 1 | -0.64
CN(C)c1ccc(N=Cc2nc(-c3ccccc3)oc2O)cc1 | -0.062 | 50* | 0.5 | 31 | 0.7 | -0.44
CCCCCOC(=O)C1=C(C)N(C)C(=O)NC1c1cc(Br)c(O)c(OC)c1 (stereo not given) | 0.49 | 59* | 0.4 | 70* | 0.3 | 1.6
Cc1c(C(=O)N2CCCC2)sc(NC(=O)c2cccs2)c1C#N | 2.1 | 8 | 0.9 | 94* | 0.1 | 0.49
O=C(CSc1nnc(-c2ccncc2)n1Cc1ccccc1)Nc1nccs1 | . | 75* | 0.3 | 54* | 0.5 | 0.64
O=C(Nc1ccc2c(c1)OCCO2)c1cc(-c2ccccc2)nc2ccccc12 | . | 24 | 0.8 | 44 | 0.6 | 0.57
COc1cccc(-n2c(C)nc3cc(C(=O)O)ccc32)c1 | . | -26 | 1.3 | -32 | 1.3 | -0.15
CCOC(=O)C1=C(N)OC2=C(C(=O)CC(C)(C)C2)C1c1ccco1 (stereo not given) | -0.062 | 21 | 0.8 | 36 | 0.6 | -0.74
O=C(O)CSc1nnnn1-c1ccccc1 | . | 6 | 0.9 | 3 | 1 | -0.54
SMILES | D1 mod | CYP2C19 inhib | CYP2C19 activ | CYP2C9 inh | CYP2C9 act | hDAT+cocaine
NC(=O)c1oc2ccccc2c1NC(=O)c1ccccc1 | . | 22 | 0.8 | -280 | 3.8* | 0.52
O=C(NCc1ccc2c(c1)OCO2)c1cccc(C(=O)NCc2ccc3c(c2)OCO3)c1 | -2.6 | 8 | 0.9 | 11 | 0.9 | .
CCOC(=O)CNC(=O)CSc1nc2nc(C)c(Br)cc2[nH]1 | -0.069 | 60* | 0.4 | 61* | 0.4 | 0.017
O=c1[nH]c2cc3c(cc2cc1CN(CC1CCCO1)S(=O)(=O)c1ccccc1)OCCO3 (stereo not given) | 1.6 | 9 | 0.9 | 25 | 0.7 | -1.1
Cc1ccc(C(=O)NNC(=O)C2CCCN(c3ncccn3)C2)cc1 (stereo not given) | . | 28 | 0.7 | 9 | 0.9 | 6.6*
CCCOc1ccccc1C1NC(=O)NC(C)=C1C(=O)OCCOCC (stereo not given) | 1.4 | 24 | 0.8 | 21 | 0.8 | -0.42

Screening results deposited in PubChem BioAssay by several laboratories.
